Test results published in PubChem BioAssay (NCATS).
Inconclusive results are not listed. Calls of active or inactive are those of the source. Calls come from the whole dose curve; as a rule, active = well fitted curve in the direction sought with a large enough effect; inconclusive = small, poorly fitted or top-dose-only effect, or another doubt; inactive = no such curve, though single readings can be large; an effect the other way counts as inactive or inconclusive.

Columns and labels:
[1] = Quantitative High-Throughput drug screen in 47 multiple myeloma cell lines against the NCATS MIPE library collection: KMS12BM_JCRB cell viability assay (AID 1918971); note: nearly all actives have a fitted effect of over 35% in size
Outline: (§1)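 Myeloma cell lines, 500 cells per well, exposed to MIPE 4.0 library compounds for 48 h at 37C, 5% CO2. Viability from ATP by CellTiter-Glo luminescence; normalised to DMSO (100%) and media-only (0%) wells.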

[2] = Quantitative High-Throughput drug screen in 47 multiple myeloma cell lines against the NCATS MIPE library collection: KMS12PE_JCRB cell viability assay (AID 1918972); note: nearly all actives have a fitted effect of over 30% in size; for viability: series mostly up to about 46 µM
Outline: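 We plated 500 myeloma cells per well, pinned in MIPE 4.0 compounds, and incubated for 48 hours at 37C. ATP was then quantified with CellTiter-Glo, with DMSO and media-only wells defining 100% and 0%.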

[3] = Quantitative High-Throughput drug screen in 47 multiple myeloma cell lines against the NCATS MIPE library collection: MM1S_ATCC cell viability assay (AID 1918980); note: nearly all actives have a fitted effect of over 45% in size
Outline: (§2)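 Plated at 500 cells per well, myeloma lines received MIPE 4.0 compounds by pin tool. Following 48 h culture at 37 °C, CellTiter-Glo luminescence gave viability relative to DMSO and media-only controls.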

[4] = Quantitative High-Throughput drug screen in 47 multiple myeloma cell lines against the NCATS MIPE library collection: KMS20_JCRB cell viability assay (AID 1918973); note: nearly all actives have a fitted effect of over 45% in size
Outline: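 qHTS of the MIPE 4.0 collection: 500 myeloma cells/well, 48 h drug exposure at 37C in 5% CO2, then CellTiter-Glo for 5 min at room temperature before luminescence reading.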

[5] = Quantitative High-Throughput drug screen in 47 multiple myeloma cell lines against the NCATS MIPE library collection: NCIH929_DSMZ cell viability assay (AID 1918978); note: nearly all actives have a fitted effect of over 35% in size
Outline: as §2

[6] = Quantitative High-Throughput drug screen in 47 multiple myeloma cell lines against the NCATS MIPE library collection: OCIMY1_PLB cell viability assay (AID 1918979); note: nearly all actives have a fitted effect of over 35% in size; for viability: series mostly up to about 46 µM
Outline: as §2

[7] = Quantitative High-Throughput drug screen in 47 multiple myeloma cell lines against the NCATS MIPE library collection: KMS26_JCRB cell viability assay (AID 1918975); note: nearly all actives have a fitted effect of over 45% in size
Outline: as §1

[8] = Quantitative High-Throughput drug screen in 47 multiple myeloma cell lines against the NCATS MIPE library collection: MMM1_PLB cell viability assay (AID 1918976); note: nearly all actives have a fitted effect of over 35% in size
Outline: as §2

[9] = Quantitative High-Throughput drug screen in 47 multiple myeloma cell lines against the NCATS MIPE library collection: MOLP8_DSMZ cell viability assay (AID 1918977); note: nearly all actives have a fitted effect of over 45% in size
Outline: as §2

Measured: Potency
Potency is the fitted concentration of half-maximal effect.

C[C@@H]1CCO[C@H]2Cn3cc(C(=O)NCc4ccc(F)cc4F)c(=O)c(O)c3C(=O)N12
active: [1] 20.9 µM | [3] 20.9 µM
inactive: [2]

CCN1CCN(c2ccc(Nc3cc(N(C)C(=O)Nc4c(Cl)c(OC)cc(OC)c4Cl)ncn3)cc2)CC1
active: [1] 16.6 µM | [4] 2.09 µM
inactive: [5] | [6]

O=C(O)C1=CC(O)C(O)[C@H](O)C1 (stereo not given in full)
inactive: [1] | [2] | [6] | [3]

CC1(COc2ccc3c(c2)ncn3-c2ccc3cccc(N4CCC(N)CC4)c3n2)COC1
active: [1] 11.8 µM | [7] 14.8 µM | [8] 1.48 µM

CN1C(=O)C(Cc2c[nH]c3ccccc23)NC1=S (stereo not given)
active: [1] 13.2 µM | [8] 11.8 µM
not listed: [2] | [4]
inactive: all other assays above

CCN(CCO)CCCOc1ccc2c(Nc3cc(CC(=O)Nc4cccc(F)c4)[nH]n3)ncnc2c1
active: [1] 0.209 µM
inactive: [4] | [9] | [5] | [3]

COc1cc([C@@H]2c3cc4c(cc3[C@@H](O[C@@H]3O[C@@H]5CO[C@@H](C)O[C@@H]5[C@H](O)[C@@H]3O)[C@H]3COC(=O)[C@H]23)OCO4)cc(OC)c1O
inactive: [9] | [6]
active: [1] 1.48 µM | [3] 0.264 µM

CC(C)C[C@H](NC(=O)c1cc2ccccc2s1)C(=O)N1CCN(C(=O)[C@H](CO)NS(=O)(=O)c2ccc(Cl)cc2Cl)CC1
active: [1] 18.7 µM | [8] 18.7 µM | [5] 26.4 µM

COc1cc2nccc(Oc3ccc(NC(=O)Nc4cc(C)on4)c(Cl)c3)c2cc1OC
active: [1] 23.5 µM | [7] 16.6 µM | [8] 23.5 µM | [3] 6.62 µM

O=C(c1ccc(C=Cc2n[nH]c3ccccc23)cc1)N1CCNCC1
active: [2] 2.35 µM | [4] 1.87 µM | [7] 16.6 µM | [8] 5.26 µM | [9] 16.6 µM | [5] 2.35 µM | [3] 16.6 µM

Nc1ncnc2c1c(-c1cccc(OCc3ccccc3)c1)cn2C1CC(CN2CCC2)C1 (stereo not given)
active: [2] 16.6 µM | [4] 3.72 µM | [7] 4.69 µM | [8] 2.96 µM | [5] 0.418 µM

CC(O)=C(C#N)C(=O)Nc1ccc(C(F)(F)F)cc1
inactive: [6]
active: [1] 14.8 µM | [7] 18.7 µM | [8] 3.72 µM | [3] 16.6 µM

C[C@H]1COC2=C1C(=O)C(=O)c1c2ccc2c1CCCC2(C)C
inactive: [6]
active: [1] 18.7 µM | [7] 29.6 µM | [8] 13.2 µM | [9] 20.9 µM | [3] 26.4 µM

Cc1cccc2c1CC[C@H](CN1CCC(c3c(Cl)cccc3Cl)CC1)C[C@@H]2O
active: [1] 16.6 µM | [8] 18.7 µM

CC(C)[C@H](O)C(=O)N[C@@H](C)C(=O)N[C@@H]1C(=O)N(C)CCc2ccccc21
inactive: [2] | [4] | [7] | [6]
active: [8] 23.5 µM | [9] 0.0053 µM | [5] 16.6 µM

Cc1cnc(CNC(=O)c2c(=O)c3ccc(N4CCCN(C)CC4)nc3n3c2sc2ccccc23)cn1
active: [1] 0.323 µM | [7] 12.9 µM | [8] 9.11 µM | [9] 9.11 µM | [3] 2.88 µM

CN(C)c1ccccc1CN1CCCN(Cc2ccccc2N(C)C)C1c1ccncc1
active: [1] 16.6 µM | [8] 16.6 µM | [9] 18.7 µM | [5] 14.8 µM

C[C@H]1[C@H](O)O[C@@H]2O[C@@]3(C)CC[C@@H]4[C@H](C)CC[C@@H]1[C@@]24OO3
active: [1] 1.66 µM | [7] 10.5 µM | [3] 11.8 µM

COc1nccc(-c2c(-c3ccc(F)cc3)ncn2C2CCC(O)CC2)n1 (stereo not given)
inactive: [6]
active: [1] 20.9 µM | [7] 6.62 µM | [3] 4.69 µM

Cc1c(C(=O)Nc2ccc(N3C[C@@H](C)O[C@@H](C)C3)nc2)cccc1-c1ccc(OC(F)(F)F)cc1
active: [1] 18.7 µM | [8] 11.8 µM | [9] 13.2 µM | [3] 14.8 µM

N=C1SC(=Cc2ccc(-c3ccc4c(c3)C(=O)NC4=O)o2)C(=O)N1c1ccc(Br)cc1
active: [1] 4.18 µM | [7] 4.18 µM | [8] 3.32 µM | [9] 3.72 µM | [6] 4.18 µM | [3] 26.4 µM
